This passage reports Percent Effect results from ChEMBL document CHEMBL3988442, “University of Dundee, Small-Polar-MMV Screening Library” (2021).

Design in all cases: scale not given: direction of the effect not stated beside the values
Assay [1] deals with Protein translocase subunit SecA (Escherichia coli (strain K12)) (UniProt P10408). Description: Assay to Identify E. coli SecA ATPase Inhibitors. To be noted: 30 µM. The format is functional.
For assay [2], the target named is T1, Ubiquitin-activating enzyme e1, putative (Leishmania donovani (strain BPK282A1)) (UniProt E9BSI1).
T1 sequence (whole entry): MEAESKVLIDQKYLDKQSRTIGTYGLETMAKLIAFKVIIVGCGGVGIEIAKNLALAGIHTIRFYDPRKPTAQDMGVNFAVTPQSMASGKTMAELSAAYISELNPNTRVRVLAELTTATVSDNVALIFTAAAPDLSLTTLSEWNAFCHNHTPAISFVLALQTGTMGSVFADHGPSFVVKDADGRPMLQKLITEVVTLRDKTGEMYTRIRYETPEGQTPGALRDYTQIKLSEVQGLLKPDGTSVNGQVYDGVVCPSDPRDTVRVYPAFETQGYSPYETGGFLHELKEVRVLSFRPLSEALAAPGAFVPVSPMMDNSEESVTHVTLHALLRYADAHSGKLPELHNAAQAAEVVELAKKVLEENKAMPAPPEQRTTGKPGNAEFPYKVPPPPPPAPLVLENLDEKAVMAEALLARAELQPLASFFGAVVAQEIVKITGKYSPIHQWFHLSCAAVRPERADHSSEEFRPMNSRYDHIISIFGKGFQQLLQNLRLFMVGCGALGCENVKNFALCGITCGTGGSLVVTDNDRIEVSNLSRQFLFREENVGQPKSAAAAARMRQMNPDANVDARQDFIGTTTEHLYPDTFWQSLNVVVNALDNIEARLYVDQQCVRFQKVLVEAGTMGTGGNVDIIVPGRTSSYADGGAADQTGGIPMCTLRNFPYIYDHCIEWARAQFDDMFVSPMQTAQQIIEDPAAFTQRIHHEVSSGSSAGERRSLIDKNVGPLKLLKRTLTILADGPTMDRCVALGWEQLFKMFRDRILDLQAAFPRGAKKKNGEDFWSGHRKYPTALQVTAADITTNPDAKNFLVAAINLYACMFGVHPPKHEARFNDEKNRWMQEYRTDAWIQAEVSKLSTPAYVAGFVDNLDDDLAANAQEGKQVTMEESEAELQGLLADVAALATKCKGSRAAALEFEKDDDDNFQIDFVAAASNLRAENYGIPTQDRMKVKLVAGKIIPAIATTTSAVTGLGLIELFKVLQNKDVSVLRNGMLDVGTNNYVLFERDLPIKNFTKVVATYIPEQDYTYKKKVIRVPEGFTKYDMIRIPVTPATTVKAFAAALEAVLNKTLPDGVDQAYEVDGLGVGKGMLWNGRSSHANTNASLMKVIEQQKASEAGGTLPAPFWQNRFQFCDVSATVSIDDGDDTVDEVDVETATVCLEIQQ
Description: Leishmania donovani Ubiquitin Activating Enzyme (LdE1). Format: functional. Particulars: 30 µM.

Assay [3] deals with AMP-activated protein kinase, AMPK (Homo sapiens) (UniProt P54646+O43741+P54619+Q9UGJ0+Q9Y478+Q13131+Q9UGI9). The assay can be described thus: AMP-dependent Kinase enzyme assay. An in vitro enzyme assay that detects ADP turnover that is directly proportional to AMPK activity. This uses naive AMPK that is activated during the assay with MK-8722. To be noted: 30 µM. Format: functional.

In assay [4] the target is Sialic acid-binding Ig-like lectin 9 (Homo sapiens) (UniProt Q9Y336). Description: Hs-Siglec9 ALPHAscreen SOP 20170721. Particulars: 10 µM. (In general: In Alpha technology, singlet oxygen from a donor bead excites a nearby acceptor bead.)
Sialic acid-binding Ig-like lectin 9 (Homo sapiens), sequence (Q9Y336 whole entry): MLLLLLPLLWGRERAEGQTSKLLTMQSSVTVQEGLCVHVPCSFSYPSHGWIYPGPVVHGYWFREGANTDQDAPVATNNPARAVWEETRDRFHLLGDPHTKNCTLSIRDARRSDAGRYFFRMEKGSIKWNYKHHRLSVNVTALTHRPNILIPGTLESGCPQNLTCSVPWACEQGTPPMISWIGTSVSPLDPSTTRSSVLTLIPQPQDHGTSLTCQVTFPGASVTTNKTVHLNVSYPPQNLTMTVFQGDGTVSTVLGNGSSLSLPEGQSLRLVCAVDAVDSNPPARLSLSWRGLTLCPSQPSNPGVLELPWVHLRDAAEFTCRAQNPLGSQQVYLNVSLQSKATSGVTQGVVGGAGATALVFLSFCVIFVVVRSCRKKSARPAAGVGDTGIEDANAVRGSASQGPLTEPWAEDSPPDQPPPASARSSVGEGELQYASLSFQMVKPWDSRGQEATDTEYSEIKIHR
Another assay deals with Trypanosoma cruzi. The assay can be described thus: Trypanosoma cruzi phosphomannomutase and mannose-1-phosphate guanylyltransferase assay. Format: functional. Particulars: 10 µM.
The target of assay [5] is T2, Arginase-2, mitochondrial (Homo sapiens) (UniProt P78540).
T2 sequence (whole entry): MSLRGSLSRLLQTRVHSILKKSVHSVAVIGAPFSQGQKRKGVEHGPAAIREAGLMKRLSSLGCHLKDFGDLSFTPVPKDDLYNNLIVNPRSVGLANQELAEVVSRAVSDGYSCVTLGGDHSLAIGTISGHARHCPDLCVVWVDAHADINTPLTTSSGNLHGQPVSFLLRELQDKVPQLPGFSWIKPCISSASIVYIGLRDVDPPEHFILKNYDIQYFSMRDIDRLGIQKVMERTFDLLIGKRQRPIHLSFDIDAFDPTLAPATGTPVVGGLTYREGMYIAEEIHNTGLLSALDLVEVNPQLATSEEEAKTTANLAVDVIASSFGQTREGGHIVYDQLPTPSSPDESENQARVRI
The assay can be described thus: in vitro enzyme assay to detect the production of urea directly proportional to the activity of Arginase II. Also: in the data most compounds retested in dose-response had high values. Particulars: 33.3 µM. The format is functional.

Assay [6] concerns the target T3, Proteasome subunit beta (Trypanosoma cruzi) (UniProt O96673).
T3 sequence (whole entry): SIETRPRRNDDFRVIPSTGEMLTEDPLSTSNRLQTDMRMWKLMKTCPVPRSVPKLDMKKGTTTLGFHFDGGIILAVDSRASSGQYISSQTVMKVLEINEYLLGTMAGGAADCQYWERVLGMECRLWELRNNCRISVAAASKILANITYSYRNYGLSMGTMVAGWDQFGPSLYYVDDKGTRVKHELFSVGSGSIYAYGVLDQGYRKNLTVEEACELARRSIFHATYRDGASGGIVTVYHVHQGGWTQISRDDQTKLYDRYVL
The assay can be described thus: Trypanosoma cruzi proteasome chymotrypsin-like activity (TcProtChymo) assay. Also: in the data most compounds retested in dose-response had high values. Format: functional. To be noted: 9.37 µM.

A further assay is filed under the species Homo sapiens. The assay can be described thus: To identify inhibition of the IFN signalling (Jak-Stat) pathway via expression of an eGFP reporter gene under the control of an IFN-stimulated response element (ISRE) containing MxA promoter. Format: functional. To be noted: 30 µM. On the technique in general: In a reporter assay the amount or activity of a reporter protein is the signal.

The target in assay [7] is T4, Tyrosyl-tRNA synthetase, putative (Trypanosoma cruzi (strain CL Brener)) (UniProt Q4DSP6).
T4 sequence (whole entry): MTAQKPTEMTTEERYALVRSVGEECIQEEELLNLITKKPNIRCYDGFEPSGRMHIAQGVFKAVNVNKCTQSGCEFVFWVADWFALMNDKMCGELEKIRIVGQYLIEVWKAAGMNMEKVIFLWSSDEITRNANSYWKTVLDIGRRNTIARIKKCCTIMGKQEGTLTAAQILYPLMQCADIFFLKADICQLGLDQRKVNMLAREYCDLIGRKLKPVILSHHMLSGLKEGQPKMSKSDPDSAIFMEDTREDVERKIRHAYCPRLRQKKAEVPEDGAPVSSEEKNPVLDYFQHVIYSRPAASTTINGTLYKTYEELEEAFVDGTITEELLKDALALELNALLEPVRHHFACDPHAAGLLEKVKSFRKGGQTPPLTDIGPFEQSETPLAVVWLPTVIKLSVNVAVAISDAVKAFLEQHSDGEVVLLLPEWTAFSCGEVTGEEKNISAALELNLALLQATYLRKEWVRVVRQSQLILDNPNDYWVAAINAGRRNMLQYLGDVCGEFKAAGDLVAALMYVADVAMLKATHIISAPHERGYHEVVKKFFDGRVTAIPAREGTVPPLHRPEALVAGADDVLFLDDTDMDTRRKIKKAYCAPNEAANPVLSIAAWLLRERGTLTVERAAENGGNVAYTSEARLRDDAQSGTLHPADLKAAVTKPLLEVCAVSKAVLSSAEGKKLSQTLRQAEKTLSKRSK
The assay can be described thus: Trypanosoma cruzi tyrosyl tRNA synthetase (TcYRS) _High Tyrosine SOP. Also: in the data most compounds retested in dose-response had high values. Format: functional. Particulars: 30 µM.

In assay [8] the target is T4, Tyrosyl-tRNA synthetase, putative (Trypanosoma cruzi (strain CL Brener)). The assay can be described thus: Trypanosoma cruzi tyrosyl tRNA synthetase (TcYRS) SOP. Format: functional. To be noted: 30 µM.
For assay [9], the target named is Chromo domain-containing protein 1 (Saccharomyces cerevisiae (strain ATCC 204508 / S288c) (Baker's yeast)) (UniProt P32657). Description: ScCHD-1 Enzyme Inhibition Assay. Also: in the data most compounds retested in dose-response had high values. The format is functional. Particulars: 30 µM.
Chromo domain-containing protein 1 (Saccharomyces cerevisiae (strain ATCC 204508 / S288c) (Baker's yeast)), sequence (P32657 whole entry, the tested form may be a part): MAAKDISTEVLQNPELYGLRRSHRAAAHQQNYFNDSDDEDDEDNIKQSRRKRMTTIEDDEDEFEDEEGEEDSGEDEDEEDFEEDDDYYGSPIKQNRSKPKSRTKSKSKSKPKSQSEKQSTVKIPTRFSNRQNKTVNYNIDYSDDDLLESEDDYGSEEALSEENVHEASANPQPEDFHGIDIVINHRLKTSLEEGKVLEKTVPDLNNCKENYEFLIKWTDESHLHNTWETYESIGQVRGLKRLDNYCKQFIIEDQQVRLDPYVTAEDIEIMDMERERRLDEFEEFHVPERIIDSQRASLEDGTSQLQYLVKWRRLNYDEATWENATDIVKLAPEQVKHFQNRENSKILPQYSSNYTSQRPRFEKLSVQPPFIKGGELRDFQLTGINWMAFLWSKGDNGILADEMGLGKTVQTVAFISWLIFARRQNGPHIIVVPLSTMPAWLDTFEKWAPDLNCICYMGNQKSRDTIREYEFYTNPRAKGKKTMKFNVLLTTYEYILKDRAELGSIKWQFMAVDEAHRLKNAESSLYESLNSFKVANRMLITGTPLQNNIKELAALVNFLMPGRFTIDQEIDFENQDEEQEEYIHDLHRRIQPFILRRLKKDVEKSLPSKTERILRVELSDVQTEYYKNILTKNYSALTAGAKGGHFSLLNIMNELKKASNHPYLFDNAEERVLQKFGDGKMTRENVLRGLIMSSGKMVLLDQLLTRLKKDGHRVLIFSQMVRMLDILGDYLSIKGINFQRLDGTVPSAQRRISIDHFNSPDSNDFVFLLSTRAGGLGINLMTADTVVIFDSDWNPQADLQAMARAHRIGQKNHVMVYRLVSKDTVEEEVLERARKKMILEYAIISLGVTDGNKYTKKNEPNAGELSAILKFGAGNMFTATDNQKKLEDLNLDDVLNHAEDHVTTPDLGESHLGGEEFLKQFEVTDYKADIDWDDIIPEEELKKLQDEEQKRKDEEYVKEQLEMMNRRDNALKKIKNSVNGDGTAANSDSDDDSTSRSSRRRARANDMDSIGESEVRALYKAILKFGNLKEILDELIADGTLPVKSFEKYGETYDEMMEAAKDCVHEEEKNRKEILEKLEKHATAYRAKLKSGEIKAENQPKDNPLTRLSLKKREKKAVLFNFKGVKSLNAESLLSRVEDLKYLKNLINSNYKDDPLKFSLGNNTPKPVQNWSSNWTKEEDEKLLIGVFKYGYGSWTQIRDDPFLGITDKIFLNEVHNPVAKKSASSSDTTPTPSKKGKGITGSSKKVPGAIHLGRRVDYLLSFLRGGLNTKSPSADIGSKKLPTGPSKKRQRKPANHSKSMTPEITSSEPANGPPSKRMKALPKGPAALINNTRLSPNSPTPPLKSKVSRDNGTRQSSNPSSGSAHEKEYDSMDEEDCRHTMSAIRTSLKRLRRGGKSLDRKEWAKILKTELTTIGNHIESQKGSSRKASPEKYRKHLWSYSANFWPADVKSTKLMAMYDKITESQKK

Each structure is given as a SMILES string. For some of these results: Measured potencies and affinities stand elsewhere.

Protein translocase subunit SecA (Escherichia coli (strain K12)), sequence (P10408 whole entry): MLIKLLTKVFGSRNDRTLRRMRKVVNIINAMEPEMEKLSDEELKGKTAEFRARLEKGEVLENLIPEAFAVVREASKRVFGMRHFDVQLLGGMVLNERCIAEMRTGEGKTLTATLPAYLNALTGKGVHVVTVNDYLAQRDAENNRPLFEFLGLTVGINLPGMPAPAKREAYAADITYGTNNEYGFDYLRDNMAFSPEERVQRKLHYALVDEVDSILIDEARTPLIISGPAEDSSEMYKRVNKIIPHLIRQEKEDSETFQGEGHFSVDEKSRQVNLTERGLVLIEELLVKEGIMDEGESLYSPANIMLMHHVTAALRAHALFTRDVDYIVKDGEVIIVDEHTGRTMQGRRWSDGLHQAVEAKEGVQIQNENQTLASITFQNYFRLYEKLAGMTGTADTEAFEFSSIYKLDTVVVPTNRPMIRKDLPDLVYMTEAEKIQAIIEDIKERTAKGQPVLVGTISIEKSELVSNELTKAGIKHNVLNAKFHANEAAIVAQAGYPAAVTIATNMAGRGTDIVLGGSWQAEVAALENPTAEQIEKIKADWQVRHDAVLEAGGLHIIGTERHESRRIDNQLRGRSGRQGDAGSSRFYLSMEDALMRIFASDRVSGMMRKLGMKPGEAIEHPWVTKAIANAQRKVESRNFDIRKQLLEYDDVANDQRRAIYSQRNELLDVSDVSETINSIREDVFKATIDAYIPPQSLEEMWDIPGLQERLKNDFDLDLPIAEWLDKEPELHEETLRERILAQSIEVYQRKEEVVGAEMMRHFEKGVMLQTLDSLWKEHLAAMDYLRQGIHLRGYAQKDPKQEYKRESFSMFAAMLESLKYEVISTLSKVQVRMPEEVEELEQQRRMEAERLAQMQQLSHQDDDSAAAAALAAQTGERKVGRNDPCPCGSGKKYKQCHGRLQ

Take `COc1cccc(CCNC(=O)CN2CCCC2c2noc(C)n2)c1` (stereo unspecified): the Percent Effect in assay [1] was -2.79%; in assay [2], 8.11%; in assay [3] it was 1.21%; in [4] it was -0.359%; in the assay with Trypanosoma cruzi it was -5.48%; in [5], 7.21%. For the same molecule, the Percent Effect in [6] is 2.51%; in the assay filed under Homo sapiens, 20.8%; in assay [7], 7.92%; in [8], 11%; in assay [9] it was -1.21%.

Regarding `CC(NC(=O)NCc1cccc(N2CCCC2=O)c1)c1ccccc1` (stereo unspecified), the Percent Effect in [1] was -2.62%; in assay [2], 7.79%; in assay [3] it was 4.82%; in assay [4] it was 12.6%; in the assay on Trypanosoma cruzi it was 3.23%; in [5], -10.7%. Moreover, the Percent Effect was 7.36% in [6]; -2.7% in the assay listed under Homo sapiens; 1.91% in assay [7]; 11.8% in assay [8]; -21.1% in [9].

For `COCCC1(CO)CCCN(Cc2ccc(F)c(C)c2)C1` (stereo unspecified), the Percent Effect in assay [1] is -3.62%; in assay [2], 0%; in [3], -3.75%; in assay [4], -6.12%; with Trypanosoma cruzi, -0.88%; in [5] it was -1.24%. Further, the Percent Effect in assay [6] is 2.15%; in the assay listed under Homo sapiens it was -4.5%; in assay [7], 3.23%; in [8], 1.24%; in [9], 2.9%.

In the case of `Cc1ccccc1C1(CNC(=O)NCCc2nnc3n2CCC3)CC1`, the Percent Effect was -1.76% in assay [1]; -5.26% in [2]; -101% in [3]; 5.17% in assay [4]; -3.41% with Trypanosoma cruzi; -2.37% in assay [5]. Besides, the Percent Effect was 7.19% in [6]; -19.3% in the assay listed under Homo sapiens; 0% in assay [7]; -2.6% in assay [8]; -0.461% in assay [9].

With `Cc1nn(C)c(N(C)C)c1CNCc1ccccc1Cn1cncn1`, the Percent Effect is -6.25% in assay [1]; 6.33% in [2]; -0.0601% in assay [3]; 1.64% in assay [4]; -1.33% in the assay on Trypanosoma cruzi; 0.215% in assay [5]. Further, the Percent Effect in [6] is 6.52%; in the assay listed under Homo sapiens, 3.54%; in [7] it was 3.12%; in assay [8], -5.06%; in [9], -11.2%.

In the case of `Cc1ccc(N2CC3(COCCN(Cc4nccs4)C3)OCC2=O)s1` (stereo unspecified), the Percent Effect is 4.24% in assay [1]; 7.79% in [2]; -1.49% in [3]; -11.2% in assay [4]; -7.59% in the assay on Trypanosoma cruzi; 9.68% in [5]. Also, the Percent Effect in [6] was 17.8%; in the assay listed under Homo sapiens, 8.7%; in assay [7] it was 3.17%; in [8], 8.97%; in [9], -11.1%.

As to `CC(C)CCN1CC2(CCCN(C(=O)c3cscn3)C2)CCC1=O` (stereo unspecified), the Percent Effect in [1] was -3.18%; in [2], 7.79%; in assay [3], 1.5%; in [4], 11.5%; with Trypanosoma cruzi, 4.82%; in assay [5], -66.2%. Also, the Percent Effect in [6] was 8.98%; in the assay filed under Homo sapiens, -4.77%; in assay [7], 5.38%; in assay [8], 13.6%; in assay [9], -0.298%.

As to `CCN1C(=O)C(C)(C)c2cc(NC(=O)c3ccco3)ccc21`, the Percent Effect in assay [1] is -5.66%; in [2], 10.4%; in [3], 17.2%; in assay [4], 5.8%; with Trypanosoma cruzi it was 1.48%; in assay [5], -13.8%. Further, the Percent Effect was 12.7% in [6]; 19.7% in the assay listed under Homo sapiens; 12.9% in assay [7]; 21% in assay [8]; 0.612% in assay [9].

Consider `CC(=O)N(Cc1noc(C2CC2)n1)C1CCN(Cc2nccn2C)C1` (stereo unspecified), for which the Percent Effect in assay [1] was -1.42%; in [2], 16.2%; in [3] it was -8.4%; in assay [4] it was -4.39%; with Trypanosoma cruzi it was -6.22%; in assay [5], -4.25%. The Percent Effect in assay [6] is 11.1%; in the assay listed under Homo sapiens, 11.5%; in assay [7] it was 3.96%; in assay [8], 18.3%; in [9], -5.65%.

With `Cc1noc(C(C)C)c1C(=O)NCc1cc(F)cc(F)c1`, the Percent Effect in [1] was -3.99%; in assay [2], 15.6%; in assay [3], 7.66%; in [4], -1.87%; with Trypanosoma cruzi it was -7.12%; in [5] it was 3.92%. Further, the Percent Effect was 11.5% in assay [6]; 17.8% in the assay listed under Homo sapiens; 3.88% in [7]; 14.6% in [8]; -9.23% in assay [9].

Take `Cc1cc(F)ccc1CN1CCC(O)(CN2CCCCC2)C1` (stereo unspecified): the Percent Effect in assay [1] is -6.21%; in assay [2], 5.33%; in assay [3], -7.83%; in assay [4] it was 3.56%; in the assay with Trypanosoma cruzi, -1.46%; in [5] it was -1.04%. Moreover, the Percent Effect in [6] is 19.2%; in the assay filed under Homo sapiens, -1.85%; in [7] it was 4.92%; in assay [8] it was 8.64%; in assay [9] it was -4.93%.
